Assay outcomes (PubChem BioAssay)
The list is not random: actives were taken first. Their share in the collection is about 2.1%.
CHT allo act – allosteric activators of human choline transporter CHT. Q9GZV3. CHT-expressing cells, membrane potential dye, choline EC20; hits give high values; LV-AA mutant CHT in HEK293 cells. B-score at 10 µM. actives 0.49% (n = 310,000). AID 488977;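 active = initial fluorescence not abnormally high and integrated response B-score, plate-corrected, over 3 SD above library mean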
CHT inh – human CHT choline transport inhibition; Q9GZV3; CHT-expressing cells, membrane potential dye, choline response; hits give low values; B-score at 10 µM; actives 0.86% (n = 310,000); AID 488975;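 active = B-score over 3 SD under the library average, and starting fluorescence ratio not unusually high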;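 note: choline stimulus applied at its EC90 after an EC20 pre-addition; B-score computed on integrated fluorescence ratio after choline addition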
PGE2 EP2 inh – inhibitors of human EP2 prostaglandin E2 receptor; inhibition, % at 25 µM; actives 0.52% (n = 260,000); C6 glioma cells expressing human EP2, cAMP TR-FRET; cells stimulated with saturating PGE2; P43116; AID 1422;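 active = percent inhibition above 40 after rounding to a whole number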;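 note: rat C6 glioma host cells with rolipram phosphodiesterase inhibitor present; the protocol text gives 20 µM as final concentration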
Target sequence (P43116 whole entry, looked up): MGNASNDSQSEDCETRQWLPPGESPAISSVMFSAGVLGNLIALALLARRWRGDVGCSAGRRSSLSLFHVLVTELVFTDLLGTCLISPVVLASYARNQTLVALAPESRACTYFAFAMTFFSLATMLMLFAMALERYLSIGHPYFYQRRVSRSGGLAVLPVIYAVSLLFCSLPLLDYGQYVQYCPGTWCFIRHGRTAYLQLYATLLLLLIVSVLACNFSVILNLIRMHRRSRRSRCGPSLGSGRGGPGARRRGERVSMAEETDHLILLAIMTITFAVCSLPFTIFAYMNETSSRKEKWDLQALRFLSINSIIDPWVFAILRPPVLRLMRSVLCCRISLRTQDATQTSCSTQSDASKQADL
EP2 modulator – EP2 receptor (human) modulation | P43116 | EP2-expressing cells, cAMP HTRF FRET, PGE2 co-stimulation | actives 0.83% (n = 260,000) | AID 940 | induction, % at 25 µM;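 active = compounds whose cAMP rise, as percent of the full-agonist control response, exceeds 60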;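 note: rat C6 glioma line stably carrying human EP2 under a CMV promoter; the protocol text gives 20 µM as final concentration; 100% = response of wells given 1 µM PGE2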
EP2 cAMP induct – human EP2 receptor cAMP induction, negative in counter-screens; shares compounds with EP2 modulator; C6 glioma EP2 cells, cAMP HTRF induction; plus low (about EC15) PGE2 agonist; calls only at 20 µM (by protocol); actives 47% (n = 1,300); AID 1080;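 active = cAMP induction above 50% in the main assay while under 30% in all four parallel counter assays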;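 note: rat C6 glioma cells stably expressing human EP2 receptor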
Starred values were filed as active, the others as inactive; i = inactive; x = not tested or not shown; + = active, no number; ! = not confirmed by another sample.

SMILES	CHT allo act	CHT inh	PGE2 EP2 inh	EP2 modulator	EP2 cAMP induct
Fc1ccc(Oc2nc(-c3ccccc3)nnc2C(F)(F)F)cc1	i	i	11	69*	+
O=C(CCCOc1ccc(Cl)cc1Cl)N1CCCc2ccccc21	i	i	12	22	x
COc1ccc(CN(Cc2ccc(C(=O)O)cc2)C(=S)Nc2ccccc2C)cc1OC	i	i	1	0	x
CC[n+]1c(/C=C2\C=Cc3ccc(C)cc3N2CCCS(=O)(=O)[O-])ccc2cc(C)ccc21	x	x	8	-53	x
CC(C)CCN1CCN(Cc2ccc(Sc3nncn3C)o2)CC1CCO (configuration not stated)	i	i	13	-16	x
Nc1cccc(OCc2nc(N)nc(N)c2-c2ccc(Cl)cc2)c1	x	x	8	56	i
CCOc1ccc2cc(C#N)c(SCC(=O)NC(C)CC)nc2c1 (configuration not stated)	i	i	19	69*	i
O=C1CN(C(=O)c2c(F)cccc2F)C(c2ccc(F)cc2)c2cc(Br)ccc2N1 (configuration not stated)	i	i	x	x	x
CCCCCCCN1C(Nc2ccccc2)=NC[C@@H]1Cc1ccccc1	i	i	x	x	x
Oc1ccc(-c2nc3cnccn3c2NCc2ccco2)c(O)c1	x	x	13	-44	x
O=C(CSc1nnc(-c2ccco2)n1Cc1ccccc1)NCc1ccccc1	i	i	10	23	x
CC(C)c1ccc(OCC(=O)NC(=S)Nc2ccc3c4c(cccc24)CC3)cc1	i	i	20	66*	i
COc1ccc(-n2c(-c3ccccc3)nnc2-c2ccc(Cl)cc2)cc1	i	i	9	69*	+
Cc1cc(NCCN2CCOCC2)n2nc(C)c(-c3ccccc3)c2n1	i	i	10	-3	x
Cc1cc(C)c2cc3c(N)c(C(=O)N4CCCC(C)C4)sc3nc2c1 (configuration not stated)	x	x	17	-47	x
CCOC(=O)n1c(=O)n(Cc2ccc(Cl)c(Cl)c2)c2ccccc21	i	i	9	77*	+
CCN1CCN(C(=O)c2c(NC(=O)c3ccco3)sc3c2CCCC3)CC1	x	x	7	7	x
CC(C)O/C(=N\S(=O)(=O)c1ccc(Cl)cc1)c1ccccc1	i	i	6	39	x
CCc1nc(N2CCCCC2C(=O)O)c2oc3ccccc3c2n1 (configuration not stated)	i	i	6	-16	x
O=C(OC1CSc2nc3ccccc3n2C1)c1ccccc1Cl (configuration not stated)	x	x	4	-56	x
CC1=CC(C)(C)N2C(=O)C3(SCC(=O)N3c3ccc(F)cc3)c3cc(C)cc1c32 (configuration not stated)	i	i	3	76*	+
COc1ccc(-c2cc(C(F)(F)F)nc(N3CCCCC3)n2)cc1OC	i	i	2	55	+
CCc1c(C)nc2ncnn2c1Nc1ccccc1C	i	i	x	x	x
COCCNC(=O)c1csc(Nc2cccc3ccccc23)n1	i	i	x	x	x
Cc1cccc(OCCCC(=O)N2CCCc3ccccc32)c1C	i	i	7	82*	+
SMILES	CHT allo act	CHT inh	PGE2 EP2 inh	EP2 modulator	EP2 cAMP induct
CC(C)Cc1nc2sc3c(=O)[nH]cnc3c2c2c1CCC2	i	i	5	74*	i
CC(C)NC(=O)CN1CCN(C(=O)c2ncoc2-c2ccccc2)CC1	x	x	x	-18	x
CCOc1cc(NC(=O)c2ccco2)c(OCC)cc1NC(=O)c1ccc(OC)cc1	x	x	14	-3	x
CC(C)NC(=O)CN1N=C(C(C)(C)C)Cn2c(cc3ccccc32)C1=O	x	x	x	9	x
CCOC(=O)CSc1nc(Cc2ccccc2)nc2ccccc12	i	i	10	70*	+
CCCCN1C=C(C(=O)OC)C(c2ccccc2Cl)C(C(=O)OC)=C1	i	i	1	69*	+
CC(C)c1ccc2c(c1)CCC1C(C)(C(N)=O)CCCC21C (configuration not stated)	x	x	5	52	+
c1ccn(-c2ncnc3sc4c(c23)CCCC4)c1	i	i	10	65*	+
COc1ccc(Cl)cc1-n1c(C)ccc1C	i	i	16	69*	i
O=c1cc(N2CCCCC2)c(-c2ccccc2)nn1Cc1ccccc1Cl	i	i	3	70*	+
CC1CCN(C(=O)C2CCCN(c3ncnc4c3nc3n4CCCCC3)C2)CC1 (configuration not stated)	i	i	x	x	x
S=C1NCCc2ccc(Cl)cc2C1c1ccccc1 (configuration not stated)	i	i	7	75*	+
CCOC(=O)c1c(N)sc(-c2ccccc2)c1C	i	i	8	73*	i
CCOC(=O)/C(N=Nc1c(Br)cc(Br)cc1Br)=C(\C)O	i	i	8	68*	i
CCOC(=O)c1c(NC(=O)c2ccc(N3C(=O)[C@@H]4[C@H](C3=O)[C@H]3C=C[C@@H]4C3)cc2)sc2c1CC(C)CC2 (some centres not stated)	i	i	17	55	i
Cc1ccc(-n2c(SCC(N)=O)nc3c(c2=O)C2(CCCC2)Cc2ccccc2-3)cc1	i	i	13	71*	i
Cc1cc(-c2ccc(Br)s2)nc(-n2cccc2)n1	x	x	23	49	x
FC(F)(F)c1cccc(/C=N/NC(=S)NC2CCCCC2)c1	i	i	4	80*	+
CC(=O)N1Cc2ccccc2C(C)CC12CCCCC2 (configuration not stated)	i	i	11	66*	+
CC1=Nc2ccccc2/C1=C/c1sc(=S)n(-c2cccc(C(=O)O)c2)c1O	x	x	7	71*	+
Cc1noc(C)c1CSc1ncnc2sc(C)c(C)c12	i	i	6	63*	+
O=C(O)CSCC(=O)N1CCN(c2ncnc3scc(-c4ccccc4)c23)CC1	i	i	x	x	x
CCc1c(C)nc2ncnn2c1Nc1cccc(C)c1	x	x	11	-4	x
COC(=O)c1c(NC(=O)c2ccc(OC)c(OC)c2)sc(C(=O)NC2CCCCC2)c1C	x	x	6	0	x
CC(=O)O[C@@H]1c2c(ccc3ccc(=O)oc23)OC(C)(C)[C@@H]1OC(=O)CC(C)C	x	x	10	64*	+
COC(=O)c1cc(-c2ccc3c(c2)OCO3)nc2ccccc12	i	i	16	68*	i
Cn1c(Cc2ccccc2)nnc1SCC(=O)Nc1nc2c(s1)CCCC2	x	x	5	17	x
CCc1[nH]n2c(=O)c(C)c(C)nc2c1-c1ccc(OC)cc1	x	x	x	17	x
Cc1noc(C)c1CSc1ncnc2sc3c(c12)CCCCC3	i	i	9	56	+
